# Data taken from PubChem BioAssay AID588674 (Broad Institute, 2011).
# Among all 360,000 compounds or so, about 1,800 (0.5%) were called active. This is one part of a sample in which actives are shown more often than they occur. Values without a mark were called inactive.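 Rule for the calls: active = mean inhibition of at least 75% with every replicate also reaching 75%; inconclusive = mean inhibition at least 75% but some replicate below; inactive = mean inhibition below 75%.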
# Assay: Shn3 3'UTR reporter decrease in osteoblasts – cell-based, Clone20 osteoblasts, firefly luciferase, set 2, Schnurri-3 inhibitor project, primary screen (AID 588674);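 note: 0% = median of neutral control wells and 100% = pilot-screen positive control compound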
# Settings: Clone20 osteoblast Shn3 3'UTR firefly luciferase, 24 h; at 12.5 µM; active compounds read high
row,Compound,inhibition
1,CCOc1ccc(N(C)S(=O)(=O)c2cnc[nH]2)cc1,14%
2,Cc1cccc(-n2ncc(Cl)c(Cl)c2=O)c1,94.3% (active)
3,O=C(CSc1cccc2cccnc12)N/N=C/c1cccnc1,20.8%
4,C/C=C(/C)C(=O)OC1Cc2c(ccc3ccc(=O)oc23)OC1(C)C (configuration not stated),17.3%
5,COc1ccccc1NC(=O)CSc1nnc(Cc2cccn2C)n1-c1ccc(F)cc1,17%
6,Cc1nnc(N/N=C/c2ccccn2)[nH]c1=O,90.6% (active)
7,Cc1cc2cc3n(c2nn1)N=C(Cl)CC3,15.8%
8,COc1cc(C(C)=O)ccc1OC(C)C(=O)Nc1ccc(S(=O)(=O)N2CCCC2)cc1 (configuration not stated),-9.75%
9,COc1cc(NC(=S)NCc2ccc(S(N)(=O)=O)cc2)cc(OC)c1,2.83%
10,Fc1cccc2ncnc(OCc3ccccc3)c12,18%
11,Cc1cc(=O)c2ccc(NC(=O)c3ccccc3)cc2[nH]1,-6.37%
12,O=C1c2ccccc2[C@@H]2C[C@@H](O)[C@H](Nc3ccccc3Cl)CCN12,55.5%
13,Cc1[nH]c2ccccc2c1-c1ccc(Cl)nn1,-0.142%
14,CC(c1ccco1)N(C(=O)c1ccc(S(=O)(=O)N2CCCCC2)cc1)c1ccccn1 (configuration not stated),13.4%
15,CC(=O)Nc1cc(-c2cccc(CO)c2)cn2c(-c3cccc(C(F)(F)F)c3)cnc12,10.6%
16,Cc1ncoc1C(=O)NCCC(c1ccccc1)c1ccccc1,17.9%
17,COc1ccc(C(N)c2csc(NC(=O)Nc3cccc(C(F)(F)F)c3)n2)cc1 (configuration not stated),11.3%
18,CCOC(=O)c1cc(-c2ccccc2C)n(Cc2cc(C)no2)n1,4.57%
19,CN1C2CCC1CC(NC(=O)c1ccc([N+](=O)[O-])cc1)C2 (configuration not stated),-1.34%

row,Compound,inhibition
1,CCOC(=O)C1=CC[C@@H](c2ccncc2)N(S(=O)(=O)c2ccc(C)cc2)C1,4.63%
2,COc1ccc(C(C#N)=C2C=CC(=NO)c3ccccc32)cc1,18.4%
3,O=C(CSc1nc2ccccc2c(=O)n1CCCO)N1CCc2ccccc21,3.09%
4,C=CCn1c(Oc2ccc(C(=O)OC)cc2)nc2c1c(=O)n(C)c(=O)n2C,21%
5,CCCCCCCCCCOC(=O)Cn1c(COc2ccc(C)cc2)[n+](C)c2ccccc21,94.3% (active)
6,CC(=O)Nc1cccc(C(=O)OCC(=O)NCc2cc(C)c(O)c(C)c2)c1,-47.1%
7,Cc1cccc(N2CCN(C(c3ccccc3)c3nnnn3CC3CCCO3)CC2)c1C (configuration not stated),20.4%
8,CCN(CC)CCN(C(=O)c1ccc2c(c1)CCCC2)c1nc2c(OC)cccc2s1,18.3%
9,O=[N+]([O-])c1c(NCCO)cc(Sc2nc3ccccc3s2)c2nonc12,93.7% (active)
10,COc1cccc2sc(N(CCCN(C)C)C(=O)CCS(=O)(=O)c3ccccc3)nc12,97.2% (active)
11,O=C(CCS(=O)(=O)c1ccccc1)NC1CCCC1,-23.2%
12,O=C(c1ccc(CS(=O)Cc2ccccc2Cl)o1)N1CCN(c2ccccc2)CC1 (configuration not stated),-5.18%
13,CC(C)(C)Nc1nc(-c2ccccn2)nc2ccccc12,89.7% (active)
14,O=C(CCNS(=O)(=O)c1cccs1)N1CCN(c2ccc(F)cc2)CC1,-1.48%
15,O=C1C=C(c2cc(C(F)(F)F)cc(C(F)(F)F)c2)C[C@@H](c2ccc3c(c2)OCO3)C1,15%
16,Cc1ccc(S(=O)(=O)N(C)C)cc1NC(=O)C1Cc2ccccc2CN1C(=O)c1ccco1 (configuration not stated),-2.14%
17,O=C(CCl)Nc1ccc(Sc2ccc(NC(=O)CCl)cc2)cc1,96.4% (active)
18,N#Cc1c(NC(=O)c2ccc(N3CCOCC3)c([N+](=O)[O-])c2)sc2c1CCCC2,12%
